697 NFkB inh: inhibitors of PMA/ionomycin-induced NF-kB reporter, 697 cells, primary screen, B-cell NF-kB inhibitor project, cell-based, luminescence, uHTS; 697 B-cell NF-kB luciferase reporter, 16 h; inhibition, % at 4 µM; hit rate 0.33% among 330,000; AID 435022, 2010; in the data active means inhibition above about 35%
Gli-Sufu block: Gli-Sufu pathway antagonists, primary screen, luciferase luminescence, Sufu-KO-LIGHT cells, uHTS; Sufu-KO-LIGHT fibroblasts, Gli luciferase reporter luminescence; inhibition, % at 5 µM; hit rate 0.74% among 340,000; AID 588413, 2011;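 active means inhibition above about 55%, limit read from the data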;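 further: 0% = DMSO-treated cells and 100% = wells with medium but no cells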
Beta apoptosis: inhibitors of cytokine-induced beta cell apoptosis, primary screen, luminescence; INS-1E cytokine-induced death, ATP luminescence, 48 h; percent of positive-control rescue, neutral wells zero; protection from apoptosis, % (test concentration not listed); hit rate 0.8% among 300,000;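 active means Every replicate reaches about 75%, or at least half do and their mean reaches it too, limit read from the data; inconclusive means At least half of replicates reach the limit but their mean does not; inactive means Under half of replicates reach the limit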;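 further: 0% = cytokine-treated negative control wells and 100% = positive control rescue; higher means more ATP so stronger rescue from cytokine killing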
CSC inhib: cancer stem cell viability inhibitors, primary screen, luminescence. cancer stem cell-like cells viability. inhibition, % at 7.5 µM. hit rate 1.1% among 300,000; in the data active means inhibition above about 75%; inconclusive means no clear call, values can overlap the other calls; tested in HMLE shEcad cells
Mdm2-MdmX inh: inhibitors of human Mdm2-MdmX association, primary screen, cell-based, luminescence, split luciferase, SaOS-2, uHTS; hit rate 3% among 330,000; AID 485346, 2010; inhibition, % at 8 µM; SaOS-2 split-luciferase Mdm2/MdmX complementation;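 active means inhibition of at least 50% at 8 µM in the primary screen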
Target sequence (O15151 whole entry, looked up): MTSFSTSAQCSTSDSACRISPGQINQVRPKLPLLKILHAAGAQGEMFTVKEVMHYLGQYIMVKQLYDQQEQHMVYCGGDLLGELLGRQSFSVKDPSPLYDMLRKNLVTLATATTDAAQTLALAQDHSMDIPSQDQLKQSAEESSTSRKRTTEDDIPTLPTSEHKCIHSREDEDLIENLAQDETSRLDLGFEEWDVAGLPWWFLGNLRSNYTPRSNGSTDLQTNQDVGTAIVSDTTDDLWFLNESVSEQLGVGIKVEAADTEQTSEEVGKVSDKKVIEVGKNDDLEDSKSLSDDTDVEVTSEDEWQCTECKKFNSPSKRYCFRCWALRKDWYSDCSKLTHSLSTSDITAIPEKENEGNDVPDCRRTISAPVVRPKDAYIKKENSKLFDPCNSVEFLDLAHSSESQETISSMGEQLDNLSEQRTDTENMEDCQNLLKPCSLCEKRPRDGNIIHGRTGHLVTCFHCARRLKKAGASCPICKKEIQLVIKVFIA
Target sequence (Q00987 whole entry, looked up): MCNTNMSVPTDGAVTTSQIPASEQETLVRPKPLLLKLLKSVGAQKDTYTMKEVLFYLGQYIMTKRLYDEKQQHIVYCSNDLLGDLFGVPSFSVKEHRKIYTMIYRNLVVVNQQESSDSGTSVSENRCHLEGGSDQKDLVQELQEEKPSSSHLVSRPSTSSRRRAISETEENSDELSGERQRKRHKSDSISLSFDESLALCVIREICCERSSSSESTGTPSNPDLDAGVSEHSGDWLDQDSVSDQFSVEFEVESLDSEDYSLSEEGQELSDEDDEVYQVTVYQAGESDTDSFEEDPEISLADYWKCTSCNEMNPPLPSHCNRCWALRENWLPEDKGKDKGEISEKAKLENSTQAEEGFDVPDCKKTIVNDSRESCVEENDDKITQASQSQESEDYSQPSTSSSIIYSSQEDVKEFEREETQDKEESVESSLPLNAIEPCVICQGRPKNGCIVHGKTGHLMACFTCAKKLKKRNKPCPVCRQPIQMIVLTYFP
Jurkat NFkB inh: inhibitors of induced NF-kB luciferase reporter, primary screen, TCR NF-kB activation inhibitor project, cell-based, luminescence, uHTS | hit rate 0.53% among 330,000 | Jurkat, PMA/ionomycin-induced NF-kB luciferase reporter | AID 435003, 2010 | inhibition, % at 4 µM; in the data active means inhibition above about 50%
Numbers without * were called inactive; ? = inconclusive; . = no result given. Compounds with a hit are over-represented: about 4.5% of the library has one in this group of screens.

SMILES	697 NFkB inh	Gli-Sufu block	Beta apoptosis	CSC inhib	Mdm2-MdmX inh	Jurkat NFkB inh
COc1ccccc1NC(=O)COC(=O)C1CC2CCCC(C1)C2=O (centres undefined)	18	-6	-5	-15	21	14
CCOC(=O)COc1ccc2ccccc2c1/C=C/[N+](=O)[O-]	.	-2	106*	-8	.	.
CC(C)c1ccccc1-n1c(SCc2cc(=O)oc3ccc4ccccc4c23)nnc1-c1cccnc1	-33	14	10	76*	32	-6
CC(=O)Nc1ccc(S(=O)(=O)N2CCC(NC(=O)C(Cc3ccccc3F)NC(C)=O)CC2)cc1 (centres undefined)	3	11	.	.	4	16
CCn1c(O)c(N=NC(=O)c2cccnc2)c2cc(Br)ccc21	8	4	6	38	36	7
Cc1csc2ncnc(N3CCN(S(=O)(=O)c4cccc(C(F)(F)F)c4)CC3)c12	-46	68*	95*	3	20	5
N#CC1(NC(=O)CSc2nc3ccccc3o2)CCCCC1	21	-14	1	5	15	-1
CC(=O)C1=C(C)NC(SCC(=O)c2ccc(Cl)cc2Cl)=C(C#N)C1c1ccco1 (centres undefined)	-38	12	105*	22	25	13
Cc1cc(C(=O)NNc2ccc(F)cc2)no1	17	1	-3	96*	6	11
CS(=O)(=O)c1ccccc1-c1nnc(NC(=O)c2ccc3ncsc3c2)o1	-48	0	-8	14	-8	-11
COc1cc2c(cc1NC(=O)c1cccc([N+](=O)[O-])c1C)oc1ccccc12	-24	13	13	102*	18	-40
COc1ccc(/C(N)=N/OC(=O)c2cccc([N+](=O)[O-])c2C)cc1OC	-11	20	-3	-13	17	-34
CN1C(=O)[C@H]2[C@@H](/C=C/c3ccccc3)N3C(=O)CN(Cc4ccccn4)C(=O)[C@@]3(C)[C@H]2C1=O	23	-3	3	-6	21	-4
COCC(=O)N1CCN(c2cccc(C(F)(F)F)c2)CC1	18	-2	-7	-15	14	-17
CN1CCC(=C2c3ccccc3C=Cc3ccccc32)CC1	-7	32	3	-9	46	-4
COCC(C)NC(=O)c1nn(Cc2ccccc2)c(=O)c2ccccc12 (centres undefined)	7	1	-2	-7	19	11
O=C(c1ccccc1)c1c2c(cc3sc4ccccc4[n+]13)-c1cccc3cccc-2c13	.	76*	98*	64	.	.
Clc1ccc(-c2csc3ncnc(Cl)c23)cc1	-6	-24	.	-2	44	-5
CN1CC(=O)N2C(c3cccc([N+](=O)[O-])c3)c3[nH]c4ccccc4c3C[C@H]2C1=O (some centres undefined)	20	12	1	10	9	7
O=C(Cc1ccccc1)Nc1cccc(C(=O)O)c1O	11	16	-8	-9	12	22
Cc1cc(N/N=C/c2ccc(F)cc2)nc(-n2nc(C)cc2C)n1	-13	4	110*	5	13	4
Cc1ccc(C(C)C)c(OCC(O)CN2CCc3ccccc3C2)c1 (centres undefined)	-14	42	98*	12	20	0
COc1ccc(/C(N)=N/OC(=O)Cc2cccs2)cc1OC	-31	-33	0	-10	-9	-19
Cc1ccc(SC2=C(Sc3ccc(C)cc3)C(=O)c3ccccc3C2=O)cc1	-201	-12	-23	78*	11	-76
CCN(CC)c1ccc(/C=C/c2nc3ccccc3s2)cc1	-236	.	-1	90*	45	-26
SMILES	697 NFkB inh	Gli-Sufu block	Beta apoptosis	CSC inhib	Mdm2-MdmX inh	Jurkat NFkB inh
CCC(=O)OCC(=O)N=c1sccn1Cc1ccccc1Cl	15	-8	1	-13	2	-7
Cc1ccc(C(=O)Nc2ccc3nc(C)sc3c2)s1	-107	9	1	-19	-127	-117
O=C(c1ccco1)N1CCN(C(=O)c2cnn3c2NC(c2cccs2)CC3C(F)(F)F)CC1 (centres undefined)	-3	19	0	-9	12	-1
O=C(Cc1ccccc1)Nc1ccc2oc(-c3cccnc3)nc2c1	-57	-19	3	-2	-23	-33
CCOC(=O)/C(C#N)=C/c1cc(C)n(-c2ccc(C)cc2)c1C	-154	7	4	32	-58	-130
CC(C)c1ccc(NC(=O)c2cc3c(=O)n(C)c4ccccc4c3n2C)cc1	-19	12	13	76*	42	-31
CCc1ccc(N(CC(=O)NCc2ccc(OC)cc2)C(=O)CCC(=O)Nc2ccccn2)cc1	-3	8	-2	4	21	7
Cc1ccc(C2NC(c3ccc(C)cc3)C(C)C(=O)C2C)cc1 (centres undefined)	-43	7	8	-8	-17	-21
O=C(O)/C=C\C(=O)Nc1ccc(N2CCN(c3ccc(Cl)c(Cl)c3)CC2)cc1	10	-6	6	85*	-11	17
Cc1cccc([N+](=O)[O-])c1NC(=O)CSc1nnc2ccccn12	0	-1	-2	-9	-32	-4
CC1CC(C)CN(c2ncc3c(n2)CC(c2ccccc2Cl)CC3=O)C1 (centres undefined)	2	27	9	84*	31	15
Cn1cccc1/C=N/NC(=O)Cc1cccs1	2	-26	105*	3	10	-12
Cn1cc(S(=O)(=O)N2CCCC2)cc1C(=O)NCCc1ccccc1	4	8	1	-4	16	-6
Cc1ccc(S(=O)(=O)N(C)C)cc1NC(=S)NC(=O)C12CC3CC(CC(C3)C1)C2	-62	66*	.	77*	19	27
CCOC(=O)/C(=N/Nc1ccc(OC)cc1)N1CCCc2ccccc21	11	5	7	75*	-8	3
Cc1ccc(C=C2C(Cl)=C(Cl)C(Cl)=C2Cl)cc1	4	6	4	100*	20	0
CCCCCCSc1ccc(-c2nc3cnccn3c2NCCCC)cc1	6	16	-3	105*	26	7
O=C(Nc1ccc(N2CCN(Cc3ccccc3F)CC2)cc1)c1ccccc1[N+](=O)[O-]	4	11	-2	1	23	11
Cc1cc[n+](CC(=O)c2ccccc2)c2ccccc12	13	-4	117*	-2	35	1
COc1cc(/C=N/Nc2ccccc2[N+](=O)[O-])cc(OC)c1O	-17	2	4	19	1	-40
CC1(C)C=Cc2c(ccc3c2OC[C@H](c2ccc(O)cc2O)C3)O1	-52	-39	2	114*	-47	-55
CC(C)NC(=O)c1ccc(COc2ccc(C(C)(C)C)cc2)o1	-83	-23	.	.	9	-38
CNC(=O)NC(=O)C(C)OC(=O)c1oc2ccccc2c1CSc1ccc(Cl)cc1 (centres undefined)	-1	-9	-5	104*	29	16
CC(C)Oc1ccc(S(=O)(=O)N2CCCCC2)cc1NC(=O)CN1CCCC1c1cccs1 (centres undefined)	-4	14	92*	12	35	-4

Source: PubChem
